mHTT-CaM PPI inh = disrupts binding of mutant huntingtin to calmodulin; P42858; AlphaScreen His-mHTT/GST-CaM binding, luminescence; inhibition, % at 15 µM; 3.6% of 190,000 active;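 also: 0% = both proteins with DMSO and 100% = one protein alone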
Pf apPOL block = Pf-apPOL DNA polymerase inhibition; Recombinant Pf-apPOL, molecular beacon fluorescence, 1.5 h; inhibition, % at 10 µM; 0.25% of 210,000 active
Active calls of the source: *; i = inactive; . = not tested or not shown. An excerpt weighted towards active compounds, which were near 3.6% of everything screened. Rule as the data show it: active = inhibition above about 50%; inactive = the rest.

SMILES	mHTT-CaM PPI inh	Pf apPOL block
COc1ccc(NC(=O)N2CCC(n3c(-c4ccc(OC)cc4)nc4cccnc43)C2)cc1 (configuration not stated)	14	-4
CC(C)C[C@H]1COc2cccc(N3CCN(Cc4ccccc4F)CC3)c2S(=O)(=O)N1	80*	-3
CCOc1ccc(C(=O)Nc2cccc(C)n2)cc1OCC	1	-4
Cc1nc(-c2cn(Cc3ccccc3)nn2)no1	-8	-2
Cc1c(N=Cc2cn(-c3ccccc3)nc2-c2cccnc2)c(=O)n(-c2ccccc2)n1C	31	-8
O=C(NCCCN1CCN(c2cccc(Cl)c2)CC1)C1CCN(c2ccncc2)CC1	95*	7
Cc1ccc2[nH]c3c(c2c1)CCC3O (configuration not stated)	78*	-4
c1ccc(-c2nnc(-c3ccccn3)nc2-c2ccccc2)cc1	44	-2
O=C(NCc1ccncc1)C1CCNCC1	-7	-4
COc1ccc(-c2csc(Nc3ccc(S(N)(=O)=O)cc3)n2)cc1OC	50*	-6
Cc1ccc(C2C(C#N)=C(N)Oc3n[nH]c(-c4ccccc4)c32)s1 (configuration not stated)	13	-3
C=CCOc1ccccc1CNc1ccccc1F	-87	3
CC1(C)CC(=O)C2=C(C1)N(c1ccc(Br)cc1F)C(N)=C(C#N)C2c1cccs1 (configuration not stated)	52*	6
COc1ccc(C(=O)Nc2nc3ccc(C)cc3s2)cc1[N+](=O)[O-]	2	-23
Cc1ccc2c(N)c(C(=O)O)sc2n1	19	-1
CN(CC(=O)Nc1ccc(Cl)cc1)S(=O)(=O)c1ccc2[nH]c3c(c2c1)CCCC3	66*	1
COc1ccc(CCNC(=O)N2CCN(Cc3nc4ccccc4[nH]3)CC2)cc1	100*	-109
CC(CC(=O)Nc1ccc(S(=O)(=O)Nc2nccs2)cc1)c1ccccc1 (configuration not stated)	10	-6
O=C(NC(Nc1ccccc1)C(Cl)(Cl)Cl)c1cc([N+](=O)[O-])cc([N+](=O)[O-])c1 (configuration not stated)	59*	2
O=C(Nc1nnc(-c2ccno2)o1)c1ccc2ncsc2c1	90*	57*
CC1CC(C)CN(c2nc3c(c(=O)n(C)c(=O)n3C)n2Cc2ccccc2Cl)C1 (configuration not stated)	0	3
COc1ccc(OC)c(NS(=O)(=O)c2nc3nc(C)cc(C)n3n2)c1	-1	-3
COC(CNC(=O)c1ccc(N2CCCCCC2)c([N+](=O)[O-])c1)OC	12	-2
O=[N+]([O-])c1cc(C(F)(F)F)cc([N+](=O)[O-])c1Sc1nc2ccccc2[nH]1	99*	3
O=C(Cc1ccc(F)cc1)NCCOc1ccc(-c2ccc(F)cc2)nn1	0	0
SMILES	mHTT-CaM PPI inh	Pf apPOL block
CCC(=O)N1CCc2cc(Br)cc(S(=O)(=O)N3CC(C)CC(C)C3)c21 (configuration not stated)	-1	-9
CCN1CCC(O)(C#Cc2ccccc2)CC1	.	-6
O=C(Nc1nc(-c2ccccn2)cs1)c1ccc(S(=O)(=O)N2CCc3ccccc32)cc1	97*	2
S=c1[nH]nc(-c2ccco2)n1/N=C/C=C/c1ccco1	i	.
Cc1ccc(CN2CCc3nc(Nc4ccc5c(c4)OCCO5)ncc3C2)cc1	73*	-2
O=C(Nc1ccccc1[N+](=O)[O-])c1cc(S(=O)(=O)NC2CCCCC2)c(Cl)cc1Cl	58*	-4
O=C(Nc1c2c(nn1C1CCS(=O)(=O)C1)CSC2)c1ccccc1 (configuration not stated)	42	14
O=C(COc1nsnc1N1CCOCC1)Nc1ccc(Br)cc1	5	-6
CC1CCCN(C2CCN(S(=O)(=O)c3ccc(F)cc3)CC2)C1 (configuration not stated)	0	-11
Cn1c(CN2CCN(C(=O)c3ccc(Br)o3)CC2)nc2ccccc21	-3	-4
COc1ccc(C2=NC3(CCCCC3)N(CC(=O)Nc3ccc(F)c(Cl)c3)C2=O)cc1	100*	-6
CCN(CC)C(=O)CNC(=O)c1nn(-c2ccc(OC)c(Cl)c2)c(=O)c2ccccc12	56*	-3
CCSc1ccc(Cc2nnc(NC(=O)c3ccc(S(=O)(=O)N(C)C)cc3)o2)cc1	61*	-253
COc1ccccc1N1CCN(C(=O)COc2ccc(Br)cc2C)CC1	23	-4
Cc1ccc(-c2cc(C(=O)N3CCCCC3C(=O)NC(C)C)no2)cc1C (configuration not stated)	6	3
O=C(CSc1nnc(NC(=O)c2c(F)cccc2F)s1)NCC1CCCO1 (configuration not stated)	-1	1
Cc1ccc2c(c1)-c1c(ssc1=S)C(C)(C)N2	52*	.
CN(C)S(=O)(=O)c1ccc(C(=O)Nc2cccc([N+](=O)[O-])c2)cc1	-6	1
COc1ccc(C(CCN2CCCC(C)C2)c2c(OC)cc(OC)c3c(C)cc(=O)oc23)cc1 (configuration not stated)	20	-8
Cc1oc2ccn(Cc3cccc(F)c3)c(=O)c2c1C(=O)N1CCCCC1	1	-1
CC(=O)N1CCN(c2nc3c(s2)CC(C(=O)Nc2cccc(C(C)(C)C)c2)CC3)CC1 (configuration not stated)	54*	2
OCCn1c(-c2ccc(F)cc2)csc1=Nc1cccc(Cl)c1	98*	-2
COc1cc(Br)cc(/C=C/c2ccc3cccc(O)c3n2)c1O	36	-8
CC1(C)CC2CC(C)(CN2C(=O)C2CCN(S(=O)(=O)c3ccccc3[N+](=O)[O-])CC2)C1 (configuration not stated)	1	1
O=C(CCC(=O)N1CC2CCCN2c2ccccc21)NCCN1CCCC1 (configuration not stated)	68*	-5
SMILES	mHTT-CaM PPI inh	Pf apPOL block
COc1cccc(C(=O)Nc2ccc(NC(=O)c3ccco3)cc2)c1	-1	-6
CC(C)Cn1cc(C(=O)Nc2ccc(C(C)C)cc2)c2c3ccccc3n(C)c2c1=O	-2	5
COc1ccccc1N=Cc1[nH]c2ccc(Br)c(Cl)c2c1O	3	-3
COc1ccc(NS(=O)(=O)c2ccc(NC(=O)c3ccccc3Br)cc2)cc1	8	0
Oc1ccccc1CNc1nc2c(s1)CCc1ccccc1-2	23	-4
COc1ccc(C(=O)N2CCn3c(C)nnc3C2)c(OC)c1	0	1
O=C(Nc1ccccc1)N1CCn2cccc2C1Cc1ccccc1 (configuration not stated)	28	-9
O=C(NCc1cccc(F)c1)C1CCN(c2nn3c(=O)c4c(nc3s2)CCCC4)CC1	10	9
O=C(NCc1ccccc1)N1CCCC2(C1)Nc1ccccc1NC2=NC1CCCC1 (configuration not stated)	100*	-6
O=C(NC(Nc1ccc(Cl)cc1)C(Cl)(Cl)Cl)c1cccc([N+](=O)[O-])c1 (configuration not stated)	99*	-2
CCc1ccc(CNC(=O)CC2CCN(C(=O)c3[nH]c(C)c(C)c3C)CC2)cc1	16	3
O=C(c1ccsc1)N1CC2CC(NS(=O)(=O)c3ccccc3)C1C2 (configuration not stated)	0	0
N#CC(=C(\N)Sc1ccccc1N)/C(C#N)=C(/N)Sc1ccccc1N	.	2
CC(C)(C)n1nc2c(c1NC(=O)COc1ccc(Cl)cc1Cl)CSC2	13	-3
O=C(NCCCn1ccnc1)c1cc(-c2ccc(Cl)s2)nc2ccccc12	50*	3
Fc1ccc(C2=CC(c3ccccc3F)n3nnnc3N2)cc1 (configuration not stated)	-11	-6
Cc1ccnc(NC(=O)c2cc(I)ccc2Cl)c1	-11	-3
Cc1ccc(Cl)cc1NC(=O)CC(C)c1ccccc1 (configuration not stated)	-19	-9
